This is an account of results in PubChem BioAssay.

In assay [1] the target is Albumin (Bos taurus) (UniProt P02769). Nature of the assay: bovine serum albumin binders on microarray, profiling panel, artefact control for SMM control protein annotation, biochemical, small-molecule microarray, Alexa647 label, 635/667 nm fluorescence (AID 1118).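 Further: score merges 667 nm emission intensity and signal-to-noise per printed compound spot.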 The conditions noted are these: BSA-A647 binding, fluorescence 635 nm, higher = more signal.
Albumin (Bos taurus), sequence (P02769 whole entry, looked up): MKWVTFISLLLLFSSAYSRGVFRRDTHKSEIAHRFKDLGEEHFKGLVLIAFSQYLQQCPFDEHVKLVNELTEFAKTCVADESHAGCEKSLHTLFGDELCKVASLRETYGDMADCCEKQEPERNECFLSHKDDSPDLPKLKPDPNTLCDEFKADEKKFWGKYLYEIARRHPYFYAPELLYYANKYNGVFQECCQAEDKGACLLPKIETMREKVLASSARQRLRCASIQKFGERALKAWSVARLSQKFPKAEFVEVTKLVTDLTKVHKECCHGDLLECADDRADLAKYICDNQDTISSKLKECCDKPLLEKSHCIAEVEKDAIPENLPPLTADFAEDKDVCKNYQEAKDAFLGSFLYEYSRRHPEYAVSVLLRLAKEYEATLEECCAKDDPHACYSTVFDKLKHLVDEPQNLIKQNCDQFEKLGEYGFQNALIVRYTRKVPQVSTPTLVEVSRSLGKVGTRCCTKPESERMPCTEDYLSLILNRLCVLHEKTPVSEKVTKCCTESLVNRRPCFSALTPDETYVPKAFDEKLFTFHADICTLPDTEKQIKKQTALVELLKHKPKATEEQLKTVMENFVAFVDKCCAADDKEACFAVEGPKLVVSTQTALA
The nature of assay [2]: small-molecule microarray binders of probe aXIP, primary screen, biochemical, NeuroSMM set, 635/667 nm fluorescence (AID 1119).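 Further: probe is the protein aXip251-270 applied at 1 µg/mL to compound-printed slides; binding of probe to printed compounds measured as 667 nm fluorescence plus signal to noise.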 The following applies: higher = more signal, called active from +8 up or from −8 down.
The nature of assay [3]: small-molecule binders of probe aNOTCH3, primary screen, biochemical, small-molecule microarray, 635/667 nm fluorescence (AID 1120).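 Further: probe is a biotin-tagged antibody raised against NOTCH3 rather than NOTCH3 protein; score merges spot fluorescence near 667 nm with spot signal to noise.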 The following applies: higher = more signal.
The nature of assay [4]: small-molecule binders of probe aNOTCH2, primary screen, biochemical, small-molecule microarray, 635/667 nm fluorescence (AID 1121).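 Further: score merges feature fluorescence read at 667 nm with its signal to noise.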 The following applies: higher = more signal.
The target in assay [5] is Carbonic anhydrase 2 (Homo sapiens) (UniProt P00918). The experiment in a line: CAII small-molecule binders, profiling panel, biochemical, small-molecule microarray, Alexa647-labelled CAII (AID 1122). The following applies: CAII-A647 binding fluorescence, higher = more signal.
Assay [6] in a line: COS7 lysate on small-molecule microarray, probe aHis, 635 nm (AID 1123).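 Further: z-score combines 667nm fluorescence intensity with signal-to-noise per printed compound spot.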 The conditions noted are these: COS7 cell lysate, fluorescence, higher = more signal.
A short description of assay [7]: compound binding in COS7 lysate, probe aLAP1, primary screen, cell lysate, small-molecule microarray (AID 1124).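 Further: lysate comes from COS7 cells expressing LAP1 and is applied at 0.3 µg/mL; score merges spot fluorescence near 667 nm with signal-to-noise over triplicate slides.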 The following applies: probe aLAP1, fluorescence, higher = more signal.
The test system of assay [8] is Sam68 (KHDRBS1). The experiment in a line: Sam68 small-molecule binders, primary screen, biochemical, small-molecule microarray, 635 nm fluorescence (AID 1125).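 Further: score merges 667 nm channel intensity with signal to noise over triplicate slides.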 The following applies: small-molecule microarray binding, higher = more signal.
Assay [9] concerns Chordin-like protein 2 (CHRDL2). Nature of the assay: CHRDL2 small-molecule binders, primary screen, biochemical, small-molecule microarray, 635 nm fluorescence (AID 1126).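 Further: printed compound slides probed with Chrdl2 protein at 4 µg/mL for 1 h at 4 C; score merges 667 nm emission intensity with signal to noise over three replicate slides.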 The conditions noted are these: small-molecule microarray binding, fluorescence 635 nm; higher = more signal.
Assay [10] addresses Concanavalin-A (Canavalia ensiformis) (UniProt P02866). The experiment in a line: ConA small-molecule binders, primary screen, artefact control for SMM control protein annotation, biochemical, small-molecule microarray, Alexa647 label, 635 nm (AID 1127).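 Further: z combines 667 nm emission intensity with signal-to-noise across three replicate slides.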 The conditions noted are these: ConA-A647 binding fluorescence, higher = more signal.

Active and inactive are the calls of the source.

Concanavalin-A (Canavalia ensiformis), sequence (P02866 whole entry, looked up): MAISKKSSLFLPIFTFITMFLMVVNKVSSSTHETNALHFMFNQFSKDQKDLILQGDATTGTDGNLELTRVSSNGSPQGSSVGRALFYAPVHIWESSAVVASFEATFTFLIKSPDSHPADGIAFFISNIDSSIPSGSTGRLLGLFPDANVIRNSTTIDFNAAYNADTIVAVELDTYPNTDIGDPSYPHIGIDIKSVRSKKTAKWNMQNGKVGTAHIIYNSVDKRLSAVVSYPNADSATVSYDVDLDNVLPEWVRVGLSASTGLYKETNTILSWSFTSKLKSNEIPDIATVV

`CCOC(=O)[C@H](CC(C)C)NC(=O)CCC1CC(OC(=O)NCc2cccc3ccccc23)CC2(CCCC(COC(=O)NCC3CCCCC3)O2)O1` (stereo not given in full): the composite z-score in assay [1] is 0.14; in assay [3], 0.0311; in assay [4] it was -0.0896; in assay [5], 0.392; in assay [6], 0.0741; in assay [7] it was -0.0193. The figures for the composite z-score in assay [8], in assay [9] and in assay [10] were 1.29, 0.32 and 1.08, respectively. Also, the composite Z-score in assay [2] is 0.526 (inactive).
For the compound `CCCNC(=O)OC[C@H]1O[C@H](CCON=C(C)C)C=C[C@@H]1Oc1ccc(OC)cc1`, the composite z-score was 0.317 in assay [1]; 0.154 in assay [3]; -0.0877 in assay [4]; 0.0464 in [5]; 0.857 in [6]; -0.384 in assay [7]. The results for the composite z-score in [8], in assay [9] and in [10] were -0.209, -0.186 and 0.853, respectively. The composite Z-score in [2] is -0.0154 (inactive).
Regarding `CCOC(=O)NN=C1C[C@@H](O)[C@@H](O)[C@@H]2[C@@H]3C(=O)N(c4cccc(Oc5ccccc5)c4)C(=O)[C@@H]3CC[C@@H]12`, the composite z-score is 0.736 in assay [1]; -0.152 in assay [3]; -0.167 in assay [4]; 0.58 in assay [5]; 0.263 in assay [6]; 0.142 in assay [7]. Also, the composite z-score in assay [8] was -0.114; in [9], -0.0646; in [10] it was -0.245. Moreover, the composite Z-score in assay [2] is -0.147 (inactive).
For the compound `COc1ccc(O[C@H]2C=C[C@@H](c3ccccc3)O[C@@H]2COC(=O)CCC(C)=NOC(C)CN2CCCc3nc(C)c(C)cc32)cc1` (stereo not given in full), the composite z-score in [1] was 0.247; in assay [3], 0.0013; in assay [4] it was -0.106; in assay [5], 0.21; in assay [6], 0.676; in assay [7], 0.304. The composite z-score came to 1.31 in [8], 0.43 in [9] and 1.01 in assay [10]. Moreover, the composite Z-score in [2] was 1.32 (inactive).
On to `CC(CCN1CCCc2nc(C)c(C)cc21)=NO[C@@H](C)c1cc(-c2c(C)cc(C)cc2C)no1`, for which the composite z-score in assay [1] is 0.177; in [3], 0.0789; in [4], -0.0668; in assay [5], 0.0276; in [6], 0.517; in [7] it was 0.138. In addition, the composite z-score in assay [8] is 1.04; in [9], 0.9; in assay [10], 0.778. The composite Z-score in [2] is 0.121 (inactive).
For the compound `CO[C@H]1COC(=O)CC=C[C@@H](C)[C@H](OC)COC(=O)CCC[C@@H]1C`, the composite z-score is -0.913 in assay [1]; -0.149 in [3]; -0.118 in assay [4]; -0.601 in assay [5]; 0.302 in assay [6]; 0.923 in assay [7]. Also, the composite z-score was 0.0465 in assay [8], 1.41 in assay [9] and -0.819 in assay [10]. For the same compound, the composite Z-score in assay [2] is 0.0032 (inactive).
For `C=CC[C@@H]1C=C[C@H](ON=C2[C@H]3CCn4c(=O)n(-c5ccccc5)c(=O)n4[C@H]3[C@H](O)[C@@H]3O[C@H]23)[C@@H](CO)O1`, the composite z-score in assay [1] is 0.127; in assay [3], -0.172; in assay [4], -0.101; in assay [5] it was 0.256; in assay [6], -0.143; in [7] it was -0.208. The figures for the composite z-score in assay [8], in assay [9] and in assay [10] were -0.862, 0.564 and 0.535, respectively. For the same compound, in assay [2], the composite Z-score was -0.227 (inactive).
In the case of `CO[C@H]1COC(=O)[C@@H](C)COC(=O)[C@@H](OCc2ccccc2)C=C[C@@H]1C`, the composite z-score in assay [1] is -0.858; in [3], -0.103; in assay [4], -0.115; in [5], -0.369; in [6], -0.194; in assay [7], -0.259. The composite z-score is -0.234 in assay [8], 0.159 in [9] and -0.459 in [10]. Also, the composite Z-score in assay [2] was -0.535 (inactive).
Take `C#CCCCON=C1C[C@@H](O)[C@@H](O)[C@@H]2[C@@H]3C(=O)N(c4cccc(Oc5ccccc5)c4)C(=O)[C@@H]3CC[C@H]12`: the composite z-score was -0.302 in [1]; -0.373 in assay [3]; -0.14 in assay [4]; 0.709 in assay [5]; 0.0922 in assay [6]; 0.762 in [7]. Further, the figures for the composite z-score in [8], in assay [9] and in [10] were -0.582, -0.771 and -0.387, respectively. Further, the composite Z-score in assay [2] was 1.27 (inactive).
On to `C#CCCCON=C1C[C@@H](O)[C@@H](O)[C@@H]2[C@@H]3C(=O)N(c4ccc(F)cc4F)C(=O)[C@@H]3CC[C@H]12`, for which the composite z-score in assay [1] was 0.314; in [3], -0.122; in assay [4] it was -0.151; in assay [5], 0.65; in assay [6], 0.887; in assay [7], 0.145. For the same compound, the composite z-score was 1.15 in assay [8], 0.392 in [9] and 0.772 in assay [10]. In assay [2], the composite Z-score was -0.488 (inactive).
Turning to `CC(C)CCN1CCc2nc(COc3ccccc3)c3c(c2C1)CO[C@@H](C)C3`, the composite z-score in assay [1] is 0.536; in assay [3] it was -0.0343; in assay [4], -0.0797; in assay [5], 0.319; in assay [6] it was 0.965; in assay [7], 0.378. The composite z-score is 0.0676 in [8], 0.119 in assay [9] and 0.432 in assay [10]. Further, in [2], the composite Z-score was 0.354 (inactive).
Turning to `CCOC(=O)[C@H](CC(C)C)NC(=O)CCC1CC(OC(=O)NCc2cccc3ccccc23)CC2(CCCC(COC(=O)NCc3cccc(C(F)(F)F)c3)O2)O1` (stereo not given in full), the composite z-score in assay [1] is -0.105; in assay [3], -0.0113; in [4] it was -0.146; in assay [5] it was -0.0249; in assay [6], 0.0261; in [7], 0.127. The composite z-score in assay [8] is 0.046; in [9], 0.964; in assay [10] it was 0.139. For the same compound, the composite Z-score in assay [2] is 0.041 (inactive).
Take `CO[C@H]1COC(=O)[C@H](C)NC(=O)CC=C[C@@H](C)[C@H](OC)COC(=O)[C@@H](OCc2ccccc2)C=C[C@@H]1C`: the composite z-score in assay [1] is -0.744; in assay [3], -0.068; in assay [4], -0.0657; in assay [5], -0.722; in [6], -0.724; in [7], -0.198. Besides, the composite z-score in assay [8] was -0.206; in assay [9], 1.06; in assay [10], -0.909. In addition, the composite Z-score in assay [2] was -0.0157 (inactive).
